# PMC5540273 (PLoS ONE, 2017)
# System: EPHB3
# Conditions: concentration: 1 μM,replicates: in singlicate; n = 1
# 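Note: KINOMEscan kinase panel screen.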
row,Compound,%Inh
1,CNC(=O)c1ccccc1Nc1nc(Nc2cccc(CS(C)(=O)=O)c2)ncc1C.O=CO [GSK1520489],9%
2,O=C(Nc1n[nH]c2cc(-c3ccco3)ccc12)C1CC1 [SB-737447],6%
3,CSc1nccc(-c2c(-c3ccc(F)cc3)ncn2CCCN2CCOCC2)n1.Cl [SB-217146],0%
4,COc1cccc(CNC(=O)NC2CCN(c3ccnc(Nc4cc(OC)c(OC)c(OC)c4)n3)C2)c1 (centres unmarked) [GSK1379765],20%
5,Cn1cc(-c2cccc3c(N)c(C(N)=O)nnc23)cn1,11%
6,Cc1ccc(Nc2ccnc(Nc3ccc4c(c3)CS(=O)(=O)C4)n2)cc1O.Cl [GW579362],0%
7,CC(C(=O)NC1CCN(c2ccnc(Nc3ccc(F)cc3)n2)C1)c1ccc(Cl)cc1 (centres unmarked) [GSK1379713],0%
8,COc1cc2c(Nc3ccc(NC(=O)c4ccccc4)cc3)ncnc2cc1OCCCN1CCOCC1 [GSK301329],5%
9,N#Cc1cccc(C(=O)NC2CCN(c3ccnc(Nc4ccc(F)cc4)n3)C2)c1 (centres unmarked) [GSK1379708],13%
10,CN1CCN(CCCNc2nccc(-c3c(-c4ccc(F)cc4)nn4cc(C(N)=O)ccc34)n2)CC1 [GW622475],0%
11,O=C(Nc1cccc(C(F)(F)F)c1)c1cccc(Oc2ccc3nccn3n2)c1,12%
12,COC(=O)Nc1nc2cc(Oc3ccc(NC(=O)Nc4cc(C(F)(F)F)ccc4Cl)cc3)ccc2[nH]1.Cl [GW697465],10%
13,Cn1ccc2ncnc(Oc3ccc(NC(=O)Nc4ccnc(C(F)(F)F)c4)c(Cl)c3)c21,25%
14,Cc1cccc2c(-c3ccncc3)c(-c3ccc(F)cc3)nn12.Cl [GW461487],7%
15,COc1cccc(C2=C(Nc3cccc(Cl)c3)C(=O)NC2=O)c1 [SB-341556],17%
16,OCCn1cc(-c2cnc3nnn(Cc4ccc5ncccc5c4)c3n2)cn1,0%
17,CC(=O)c1c(-c2ccncc2)[nH]c(-c2ccncc2)c1C [GW493036],3%
18,Cn1ccc2ncnc(Oc3ccc(NC(=O)Nc4cncc(C(F)(F)F)c4)c(Cl)c3)c21,37%
19,O=c1[nH]cc(-c2ccc(O)cc2)c2sc(-c3ccncc3)cc12 [GSK1033723],15%

row,Compound,%Inh
1,COC(=O)c1cccc(NC(=O)NC2CCN(c3ccnc(NCc4ccc(F)cc4)n3)CC2)c1 [GSK1379860],11%
2,Cn1ccc2ncnc(Oc3ccc(NC(=O)Nc4cccc(C(F)(F)F)c4)c(F)c3)c21,74%
3,Cl.c1ccc(Oc2ccc(Nc3ccnc4cc(-c5ccc(CN6CCNCC6)o5)ccc34)cc2)nc1 [GW567142],0%
4,CS(=O)(=O)c1cccc(CNc2nc(Nc3ccc4c(c3)[C@@H]3C[C@@H]4CNC3=O)ncc2C(F)(F)F)c1,5%
5,C[C@@H](Oc1cc(-n2cnc3ccc(-c4ccncc4)cc32)sc1C(N)=O)c1ccccc1Cl [GSK483724],9%
6,CCOC(=O)N1CCC(n2cnc(-c3ccc(F)cc3)c2-c2ccnc(N)n2)CC1 [SB-219952],11%
7,Cn1ccc2ncnc(Oc3ccc(NC(=O)Nc4cc(C(C)(C)C)on4)c(Cl)c3)c21,40%
8,Cc1n[nH]c2cc(Nc3ccnc(Nc4cccc(CN5CCOCC5)c4)n3)ccc12 [GW682569],12%
9,NC(=O)c1ccc(-c2cc3ncnc(SCC(=O)O)c3s2)cc1,26%
10,Cc1ccc(CC(=O)N2CCc3cc(-c4cn(C)c5ncnc(N)c45)ccc32)cc1 [GSK2634758],0%
11,COc1ccc(Nc2nccc(N3CCC(NC(=O)c4cccc(C#N)c4)C3)n2)cc1 (centres unmarked) [GSK1379730],3%
12,Cn1ccc2ncnc(Oc3ccc(NC(=O)Nc4cccc(C(F)(F)F)c4)c(Cl)c3)c21,66%
13,O=C(Nc1ccccc1)c1cccc(Oc2ccc3nccn3n2)c1,0%
14,Cn1ccc2ncnc(Oc3ccc(NC(=O)Nc4cnn(C(C)(C)C)c4)c(Cl)c3)c21,29%
15,CCn1c(-c2nonc2N)nc2cncc(CNC3CCNCC3)c21.Cl [SB-747651],8%
16,COc1cc2nccc(Nc3ccc(Oc4ccccc4)cc3)c2cc1OC.Cl [GI261656],0%
17,Cl.Cl.NC[C@H](CC1CCCCC1)NC(=O)c1ccc(-c2ccnc3[nH]ccc23)s1 [GSK1581428],15%
18,Cc1cccc(-c2nc(Nc3ccncc3)c3sccc3n2)n1 [GW869641],16%

# System: EPHB4
# Conditions: concentration: 1 μM,replicates: in singlicate; n = 1
row,Compound,%Inh
1,CNC(=O)c1ccccc1Nc1nc(Nc2cccc(CS(C)(=O)=O)c2)ncc1C.O=CO [GSK1520489],91.6%
2,O=C(Nc1n[nH]c2cc(-c3ccco3)ccc12)C1CC1 [SB-737447],0%
3,CSc1nccc(-c2c(-c3ccc(F)cc3)ncn2CCCN2CCOCC2)n1.Cl [SB-217146],0%
4,COc1cccc(CNC(=O)NC2CCN(c3ccnc(Nc4cc(OC)c(OC)c(OC)c4)n3)C2)c1 (centres unmarked) [GSK1379765],8%
5,Cn1cc(-c2cccc3c(N)c(C(N)=O)nnc23)cn1,5%
6,Cc1ccc(Nc2ccnc(Nc3ccc4c(c3)CS(=O)(=O)C4)n2)cc1O.Cl [GW579362],16%
7,CC(C(=O)NC1CCN(c2ccnc(Nc3ccc(F)cc3)n2)C1)c1ccc(Cl)cc1 (centres unmarked) [GSK1379713],0%
8,COc1cc2c(Nc3ccc(NC(=O)c4ccccc4)cc3)ncnc2cc1OCCCN1CCOCC1 [GSK301329],2%
9,N#Cc1cccc(C(=O)NC2CCN(c3ccnc(Nc4ccc(F)cc4)n3)C2)c1 (centres unmarked) [GSK1379708],5%
10,CN1CCN(CCCNc2nccc(-c3c(-c4ccc(F)cc4)nn4cc(C(N)=O)ccc34)n2)CC1 [GW622475],20%
11,O=C(Nc1cccc(C(F)(F)F)c1)c1cccc(Oc2ccc3nccn3n2)c1,23%
12,COC(=O)Nc1nc2cc(Oc3ccc(NC(=O)Nc4cc(C(F)(F)F)ccc4Cl)cc3)ccc2[nH]1.Cl [GW697465],51%
13,Cn1ccc2ncnc(Oc3ccc(NC(=O)Nc4ccnc(C(F)(F)F)c4)c(Cl)c3)c21,20%
14,Cc1cccc2c(-c3ccncc3)c(-c3ccc(F)cc3)nn12.Cl [GW461487],0%
15,COc1cccc(C2=C(Nc3cccc(Cl)c3)C(=O)NC2=O)c1 [SB-341556],4%
16,OCCn1cc(-c2cnc3nnn(Cc4ccc5ncccc5c4)c3n2)cn1,0%
17,CC(=O)c1c(-c2ccncc2)[nH]c(-c2ccncc2)c1C [GW493036],18%
18,Cn1ccc2ncnc(Oc3ccc(NC(=O)Nc4cncc(C(F)(F)F)c4)c(Cl)c3)c21,35%
19,O=c1[nH]cc(-c2ccc(O)cc2)c2sc(-c3ccncc3)cc12 [GSK1033723],13%

row,Compound,%Inh
1,COC(=O)c1cccc(NC(=O)NC2CCN(c3ccnc(NCc4ccc(F)cc4)n3)CC2)c1 [GSK1379860],4%
2,Cn1ccc2ncnc(Oc3ccc(NC(=O)Nc4cccc(C(F)(F)F)c4)c(F)c3)c21,81%
3,Cl.c1ccc(Oc2ccc(Nc3ccnc4cc(-c5ccc(CN6CCNCC6)o5)ccc34)cc2)nc1 [GW567142],4%
4,CS(=O)(=O)c1cccc(CNc2nc(Nc3ccc4c(c3)[C@@H]3C[C@@H]4CNC3=O)ncc2C(F)(F)F)c1,16%
5,C[C@@H](Oc1cc(-n2cnc3ccc(-c4ccncc4)cc32)sc1C(N)=O)c1ccccc1Cl [GSK483724],10%
6,CCOC(=O)N1CCC(n2cnc(-c3ccc(F)cc3)c2-c2ccnc(N)n2)CC1 [SB-219952],4%
7,Cn1ccc2ncnc(Oc3ccc(NC(=O)Nc4cc(C(C)(C)C)on4)c(Cl)c3)c21,35%
8,Cc1n[nH]c2cc(Nc3ccnc(Nc4cccc(CN5CCOCC5)c4)n3)ccc12 [GW682569],11%
9,NC(=O)c1ccc(-c2cc3ncnc(SCC(=O)O)c3s2)cc1,1%
10,Cc1ccc(CC(=O)N2CCc3cc(-c4cn(C)c5ncnc(N)c45)ccc32)cc1 [GSK2634758],10%
11,COc1ccc(Nc2nccc(N3CCC(NC(=O)c4cccc(C#N)c4)C3)n2)cc1 (centres unmarked) [GSK1379730],0%
12,Cn1ccc2ncnc(Oc3ccc(NC(=O)Nc4cccc(C(F)(F)F)c4)c(Cl)c3)c21,64%
13,O=C(Nc1ccccc1)c1cccc(Oc2ccc3nccn3n2)c1,3%
14,Cn1ccc2ncnc(Oc3ccc(NC(=O)Nc4cnn(C(C)(C)C)c4)c(Cl)c3)c21,15%
15,CCn1c(-c2nonc2N)nc2cncc(CNC3CCNCC3)c21.Cl [SB-747651],0%
16,COc1cc2nccc(Nc3ccc(Oc4ccccc4)cc3)c2cc1OC.Cl [GI261656],3%
17,Cl.Cl.NC[C@H](CC1CCCCC1)NC(=O)c1ccc(-c2ccnc3[nH]ccc23)s1 [GSK1581428],14%
18,Cc1cccc(-c2nc(Nc3ccncc3)c3sccc3n2)n1 [GW869641],0%
